# Measured values as given in ChEMBL document CHEMBL3988442, “University of Dundee, Small-Polar-MMV Screening Library” (2021).
# For some assays here: Potency and affinity values are given separately.
# Tests used:
# Parameters in all cases: scale not given: direction of the effect not stated beside the values
# [1] = molecular target: Protein translocase subunit SecA (Escherichia coli (strain K12)) (UniProt P10408); test: Assay to Identify E. coli SecA ATPase Inhibitors; assay type: functional; details: 30 µM
# [2] = molecular target: T1, Ubiquitin-activating enzyme e1, putative (Leishmania donovani (strain BPK282A1)) (UniProt E9BSI1); test: Leishmania donovani Ubiquitin Activating Enzyme (LdE1); assay type: functional; details: 30 µM
# T1 sequence (whole entry): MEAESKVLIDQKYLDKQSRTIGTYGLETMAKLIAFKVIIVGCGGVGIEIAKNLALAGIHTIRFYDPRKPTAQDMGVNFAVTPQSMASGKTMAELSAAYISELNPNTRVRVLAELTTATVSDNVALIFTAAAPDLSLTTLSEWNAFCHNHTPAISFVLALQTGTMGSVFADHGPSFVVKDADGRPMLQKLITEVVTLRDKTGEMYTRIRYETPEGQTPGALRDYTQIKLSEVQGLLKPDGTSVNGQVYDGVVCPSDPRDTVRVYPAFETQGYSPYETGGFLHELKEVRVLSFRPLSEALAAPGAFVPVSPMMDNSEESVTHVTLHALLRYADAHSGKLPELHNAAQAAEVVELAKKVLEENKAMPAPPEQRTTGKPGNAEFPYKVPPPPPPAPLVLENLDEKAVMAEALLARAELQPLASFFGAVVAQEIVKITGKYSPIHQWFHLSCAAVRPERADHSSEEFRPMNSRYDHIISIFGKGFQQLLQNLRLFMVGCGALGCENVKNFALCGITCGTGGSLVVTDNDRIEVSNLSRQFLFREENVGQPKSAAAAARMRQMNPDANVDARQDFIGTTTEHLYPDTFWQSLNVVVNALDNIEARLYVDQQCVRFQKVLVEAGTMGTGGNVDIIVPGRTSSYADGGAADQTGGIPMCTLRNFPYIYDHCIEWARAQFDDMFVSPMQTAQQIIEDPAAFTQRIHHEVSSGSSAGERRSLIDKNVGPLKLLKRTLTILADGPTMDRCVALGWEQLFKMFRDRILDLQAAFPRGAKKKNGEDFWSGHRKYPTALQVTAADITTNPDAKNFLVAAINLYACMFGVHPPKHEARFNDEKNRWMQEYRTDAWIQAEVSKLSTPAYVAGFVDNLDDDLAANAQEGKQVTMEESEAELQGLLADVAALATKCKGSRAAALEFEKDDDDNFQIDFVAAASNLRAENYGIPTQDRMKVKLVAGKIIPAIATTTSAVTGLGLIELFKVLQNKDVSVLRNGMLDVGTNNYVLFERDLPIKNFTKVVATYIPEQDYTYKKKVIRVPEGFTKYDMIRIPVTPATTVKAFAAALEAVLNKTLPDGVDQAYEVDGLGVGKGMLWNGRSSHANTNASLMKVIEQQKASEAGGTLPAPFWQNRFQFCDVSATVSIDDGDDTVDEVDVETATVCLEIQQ
# [3] = molecular target: T2, Aspartate--tRNA(Asp/Asn) ligase (Mycobacterium tuberculosis (strain ATCC 25618 / H37Rv)) (UniProt P9WFW3); test: Assay for Asp RNA synthetase-1 from Mycobacterium tuberculosis; assay type: functional; details: 30 µM; further: in the data most compounds retested in dose-response had high values
# T2 sequence (whole entry): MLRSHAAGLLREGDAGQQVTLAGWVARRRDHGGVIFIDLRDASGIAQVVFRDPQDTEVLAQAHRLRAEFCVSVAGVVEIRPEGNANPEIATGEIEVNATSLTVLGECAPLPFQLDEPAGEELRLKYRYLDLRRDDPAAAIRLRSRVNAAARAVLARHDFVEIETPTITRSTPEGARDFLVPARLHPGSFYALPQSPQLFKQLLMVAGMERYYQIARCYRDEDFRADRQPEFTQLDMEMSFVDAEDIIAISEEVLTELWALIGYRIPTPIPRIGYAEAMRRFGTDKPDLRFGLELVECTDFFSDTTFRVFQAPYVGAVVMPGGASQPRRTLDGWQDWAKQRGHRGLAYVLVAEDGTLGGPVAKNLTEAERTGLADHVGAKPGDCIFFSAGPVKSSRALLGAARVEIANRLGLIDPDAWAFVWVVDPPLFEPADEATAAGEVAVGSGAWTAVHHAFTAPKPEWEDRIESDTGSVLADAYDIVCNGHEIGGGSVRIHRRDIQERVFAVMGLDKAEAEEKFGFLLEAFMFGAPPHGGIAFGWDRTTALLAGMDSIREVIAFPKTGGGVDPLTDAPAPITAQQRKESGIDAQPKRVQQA
# [4] = molecular target: AMP-activated protein kinase, AMPK (Homo sapiens) (UniProt P54646+O43741+P54619+Q9UGJ0+Q9Y478+Q13131+Q9UGI9); test: AMP-dependent Kinase enzyme assay. An in vitro enzyme assay that detects ADP turnover that is directly proportional to AMPK activity. This uses naive AMPK that is activated during the assay with MK-8722; assay type: functional; details: 30 µM
# [5] = molecular target: Sialic acid-binding Ig-like lectin 9 (Homo sapiens) (UniProt Q9Y336); test: Hs-Siglec9 ALPHAscreen SOP 20170721; details: 10 µM
# [6] = test system: Trypanosoma cruzi; test: Trypanosoma cruzi phosphomannomutase and mannose-1-phosphate guanylyltransferase assay; assay type: functional; details: 10 µM
# [7] = molecular target: T3, Arginase-2, mitochondrial (Homo sapiens) (UniProt P78540); test: in vitro enzyme assay to detect the production of urea directly proportional to the activity of Arginase II; assay type: functional; details: 33.3 µM; further: in the data most compounds retested in dose-response had high values
# T3 sequence (whole entry): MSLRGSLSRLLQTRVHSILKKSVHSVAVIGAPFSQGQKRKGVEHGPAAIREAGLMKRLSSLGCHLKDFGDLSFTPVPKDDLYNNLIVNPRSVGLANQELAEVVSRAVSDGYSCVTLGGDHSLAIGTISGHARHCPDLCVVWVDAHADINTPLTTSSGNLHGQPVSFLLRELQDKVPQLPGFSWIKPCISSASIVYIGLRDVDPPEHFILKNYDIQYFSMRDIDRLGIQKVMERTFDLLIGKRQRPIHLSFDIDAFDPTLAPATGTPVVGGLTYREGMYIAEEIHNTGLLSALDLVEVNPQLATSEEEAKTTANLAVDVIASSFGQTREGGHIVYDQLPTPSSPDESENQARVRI
# [8] = molecular target: T4, Proteasome subunit beta (Trypanosoma cruzi) (UniProt O96673); test: Trypanosoma cruzi proteasome chymotrypsin-like activity (TcProtChymo) assay.; further: in the data most compounds retested in dose-response had high values; assay type: functional; details: 9.37 µM
# T4 sequence (whole entry): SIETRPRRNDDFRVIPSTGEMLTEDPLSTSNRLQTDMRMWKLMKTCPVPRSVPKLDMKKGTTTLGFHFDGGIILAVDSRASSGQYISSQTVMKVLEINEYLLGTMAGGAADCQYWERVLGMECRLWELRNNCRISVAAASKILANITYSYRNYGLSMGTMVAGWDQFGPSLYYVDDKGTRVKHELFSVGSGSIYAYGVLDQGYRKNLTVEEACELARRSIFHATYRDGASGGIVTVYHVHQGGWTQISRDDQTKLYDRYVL
# [9] = species: Homo sapiens; test: To identify inhibition of the IFN signalling (Jak-Stat) pathway via expression of an eGFP reporter gene under the control of an IFN-stimulated response element (ISRE) containing MxA promoter.; assay type: functional; details: 30 µM
# [10] = molecular target: Shiga toxin 2 (Escherichia coli O157:H7) (UniProt P09385+P09386); test: E. coli 0.157:H7 Shiga Toxin SOP - stx2 screening assay; assay type: functional; details: 30 µM
# [11] = molecular target: T5, Tyrosyl-tRNA synthetase, putative (Trypanosoma cruzi (strain CL Brener)) (UniProt Q4DSP6); test: Trypanosoma cruzi tyrosyl tRNA synthetase (TcYRS) _High Tyrosine SOP; assay type: functional; details: 30 µM; further: in the data most compounds retested in dose-response had high values
# T5 sequence (whole entry): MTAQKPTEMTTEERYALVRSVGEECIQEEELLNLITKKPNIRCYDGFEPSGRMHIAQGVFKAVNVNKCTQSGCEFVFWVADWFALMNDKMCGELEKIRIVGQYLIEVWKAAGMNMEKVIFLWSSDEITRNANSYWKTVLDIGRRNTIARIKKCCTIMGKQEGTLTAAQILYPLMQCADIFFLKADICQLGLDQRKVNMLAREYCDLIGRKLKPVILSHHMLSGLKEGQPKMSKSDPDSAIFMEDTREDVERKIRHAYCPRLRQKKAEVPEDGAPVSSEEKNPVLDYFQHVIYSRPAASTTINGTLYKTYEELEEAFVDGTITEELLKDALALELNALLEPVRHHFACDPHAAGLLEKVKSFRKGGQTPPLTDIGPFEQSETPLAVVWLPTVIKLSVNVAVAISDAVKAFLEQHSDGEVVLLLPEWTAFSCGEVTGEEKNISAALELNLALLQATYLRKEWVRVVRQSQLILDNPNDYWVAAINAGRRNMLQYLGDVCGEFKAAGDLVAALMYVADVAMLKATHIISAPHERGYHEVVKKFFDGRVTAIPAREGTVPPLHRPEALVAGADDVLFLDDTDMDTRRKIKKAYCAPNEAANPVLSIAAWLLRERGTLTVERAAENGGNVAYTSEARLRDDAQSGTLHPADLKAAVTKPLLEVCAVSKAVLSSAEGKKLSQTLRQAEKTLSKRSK
# [12] = molecular target: T5, Tyrosyl-tRNA synthetase, putative (Trypanosoma cruzi (strain CL Brener)); test: Trypanosoma cruzi tyrosyl tRNA synthetase (TcYRS) SOP; assay type: functional; details: 30 µM
# [13] = molecular target: Chromo domain-containing protein 1 (Saccharomyces cerevisiae (strain ATCC 204508 / S288c) (Baker's yeast)) (UniProt P32657); test: ScCHD-1 Enzyme Inhibition Assay; assay type: functional; details: 30 µM; further: in the data most compounds retested in dose-response had high values
# Chain of Chromo domain-containing protein 1 (Saccharomyces cerevisiae (strain ATCC 204508 / S288c) (Baker's yeast)) (P32657 whole entry, the tested form may be a part): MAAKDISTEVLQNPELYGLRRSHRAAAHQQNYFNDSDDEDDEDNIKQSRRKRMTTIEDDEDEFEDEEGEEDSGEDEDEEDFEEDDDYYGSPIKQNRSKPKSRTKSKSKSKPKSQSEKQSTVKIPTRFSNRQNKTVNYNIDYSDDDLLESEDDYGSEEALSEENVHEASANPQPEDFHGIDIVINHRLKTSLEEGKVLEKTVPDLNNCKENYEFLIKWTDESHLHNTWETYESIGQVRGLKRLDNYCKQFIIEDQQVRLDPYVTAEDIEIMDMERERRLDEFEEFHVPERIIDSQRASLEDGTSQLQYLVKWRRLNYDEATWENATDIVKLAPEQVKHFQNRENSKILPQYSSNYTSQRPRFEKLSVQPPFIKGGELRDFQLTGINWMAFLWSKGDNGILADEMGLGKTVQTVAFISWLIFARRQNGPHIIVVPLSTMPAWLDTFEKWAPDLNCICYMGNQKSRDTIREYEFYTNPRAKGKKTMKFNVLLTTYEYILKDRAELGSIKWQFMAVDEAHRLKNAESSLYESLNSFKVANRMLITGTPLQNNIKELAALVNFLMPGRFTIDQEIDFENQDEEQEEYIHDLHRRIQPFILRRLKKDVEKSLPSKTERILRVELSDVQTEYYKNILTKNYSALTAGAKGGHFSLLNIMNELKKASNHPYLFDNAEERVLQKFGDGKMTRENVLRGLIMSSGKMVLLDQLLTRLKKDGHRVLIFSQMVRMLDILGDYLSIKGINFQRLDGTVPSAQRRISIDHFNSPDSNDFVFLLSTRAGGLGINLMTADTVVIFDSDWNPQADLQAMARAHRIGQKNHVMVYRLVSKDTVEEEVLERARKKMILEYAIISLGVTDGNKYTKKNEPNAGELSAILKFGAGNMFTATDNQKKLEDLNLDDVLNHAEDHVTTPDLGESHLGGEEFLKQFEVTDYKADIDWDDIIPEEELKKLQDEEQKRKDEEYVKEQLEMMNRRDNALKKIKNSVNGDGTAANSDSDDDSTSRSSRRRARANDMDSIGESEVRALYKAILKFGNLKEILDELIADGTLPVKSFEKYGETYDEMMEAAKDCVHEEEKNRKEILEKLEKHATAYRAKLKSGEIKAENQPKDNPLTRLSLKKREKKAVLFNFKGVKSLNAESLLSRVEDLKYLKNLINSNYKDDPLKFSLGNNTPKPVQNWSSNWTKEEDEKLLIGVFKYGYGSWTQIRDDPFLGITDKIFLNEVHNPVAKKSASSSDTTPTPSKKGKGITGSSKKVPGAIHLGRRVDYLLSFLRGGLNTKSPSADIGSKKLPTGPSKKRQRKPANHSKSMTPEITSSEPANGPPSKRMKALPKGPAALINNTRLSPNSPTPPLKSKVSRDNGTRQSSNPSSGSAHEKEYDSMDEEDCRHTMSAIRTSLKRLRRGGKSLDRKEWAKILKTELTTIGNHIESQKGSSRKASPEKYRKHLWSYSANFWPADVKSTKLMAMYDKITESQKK
# Chain of Protein translocase subunit SecA (Escherichia coli (strain K12)) (P10408 whole entry): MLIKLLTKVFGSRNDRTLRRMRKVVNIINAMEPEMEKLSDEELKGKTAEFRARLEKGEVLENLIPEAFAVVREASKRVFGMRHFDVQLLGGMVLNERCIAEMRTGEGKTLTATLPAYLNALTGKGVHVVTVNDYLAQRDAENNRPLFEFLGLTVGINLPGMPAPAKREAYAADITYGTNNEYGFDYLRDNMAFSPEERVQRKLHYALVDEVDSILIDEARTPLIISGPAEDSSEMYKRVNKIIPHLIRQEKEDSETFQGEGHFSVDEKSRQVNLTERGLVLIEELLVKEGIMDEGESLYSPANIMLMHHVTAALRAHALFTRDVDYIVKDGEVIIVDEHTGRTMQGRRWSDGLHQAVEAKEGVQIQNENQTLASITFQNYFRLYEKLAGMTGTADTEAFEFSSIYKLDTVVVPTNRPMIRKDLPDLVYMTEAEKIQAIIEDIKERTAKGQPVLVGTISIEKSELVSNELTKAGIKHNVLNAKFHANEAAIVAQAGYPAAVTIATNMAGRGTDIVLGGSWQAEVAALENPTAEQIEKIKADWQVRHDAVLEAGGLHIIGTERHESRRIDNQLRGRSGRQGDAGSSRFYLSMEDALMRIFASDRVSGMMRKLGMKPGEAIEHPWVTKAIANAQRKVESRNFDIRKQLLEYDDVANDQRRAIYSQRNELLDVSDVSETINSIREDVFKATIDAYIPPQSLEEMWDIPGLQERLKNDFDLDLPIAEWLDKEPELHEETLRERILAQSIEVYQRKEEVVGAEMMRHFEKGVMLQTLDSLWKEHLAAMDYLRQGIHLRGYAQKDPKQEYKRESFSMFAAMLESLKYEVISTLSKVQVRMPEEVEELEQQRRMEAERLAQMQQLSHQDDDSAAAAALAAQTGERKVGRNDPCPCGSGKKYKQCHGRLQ
# Chain of Sialic acid-binding Ig-like lectin 9 (Homo sapiens) (Q9Y336 whole entry): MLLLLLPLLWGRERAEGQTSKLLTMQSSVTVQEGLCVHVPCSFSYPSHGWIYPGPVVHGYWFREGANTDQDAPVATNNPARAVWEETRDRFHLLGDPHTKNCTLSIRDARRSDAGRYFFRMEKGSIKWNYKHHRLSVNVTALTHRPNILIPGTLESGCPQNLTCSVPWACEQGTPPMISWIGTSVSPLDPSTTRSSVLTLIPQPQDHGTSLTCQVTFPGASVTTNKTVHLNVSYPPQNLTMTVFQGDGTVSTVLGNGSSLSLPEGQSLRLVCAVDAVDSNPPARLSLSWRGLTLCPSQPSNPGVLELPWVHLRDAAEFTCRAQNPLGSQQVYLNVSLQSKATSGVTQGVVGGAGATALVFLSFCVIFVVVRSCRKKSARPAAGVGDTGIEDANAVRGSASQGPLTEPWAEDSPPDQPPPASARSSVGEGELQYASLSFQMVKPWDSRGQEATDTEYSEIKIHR
Structure (SMILES),Percent Effect [1] [%],Percent Effect [2] [%],Percent Effect [3] [%],Percent Effect [4] [%],Percent Effect [5] [%],Percent Effect [6] [%],Percent Effect [7] [%],Percent Effect [8] [%],Percent Effect [9] [%],Percent Effect [10] [%],Percent Effect [11] [%],Percent Effect [12] [%],Percent Effect [13] [%]
Cc1cnc(N2CCCC3(CCCN(C)C3)C2)nc1 (stereo unspecified),-4.89,0,-0.912,0.0306,4.33,3.37,-6.79,8.82,-22.4,7.25,-2.08,8.64,-5.6
O=C1NC2(CCNCC2)CC1c1cccnc1 (stereo unspecified),-0.858,10.7,-1.51,15.3,-10.1,-6.89,2.1,8.55,13.1,-1.63,4.25,8.97,-2.26
COCC(=O)NC(C)Cc1cccc(Br)c1 (stereo unspecified),-8.66,13.2,-1.17,-9.62,6.28,10.3,-0.383,9.19,12.7,-16.5,7.35,19.5,-12.4
Cc1cccc(CN2CC[C@@H]3[C@@H]2CCN3C(=O)c2ccno2)n1,-0.832,-2.7,3.7,-8.15,-3.73,6.84,-1.67,12.1,-11.7,-15.7,-13.9,1.22,94
CC(C)c1nc(N2CCN3CCCC3C2)c2cnn(C)c2n1 (stereo unspecified),-0.588,8.22,4.74,-0.789,7.41,1.98,-6.79,8.82,-37.1,-16.2,8.33,16.1,-6.37
c1cncc(CO[C@H]2CO[C@@]3(CCN(Cc4ccoc4)C3)C2)c1,-2.55,-1.33,-2.79,7.6,8.75,-4.32,-6.16,12.6,2.27,-19.8,2.12,-2.56,1.04
Fc1cnc(N2CCO[C@H]3CN(CC4CCC4)C[C@H]32)nc1,-5.78,16,-2.5,-5.38,0.543,1.93,-59.3,14.5,5.62,-17.2,-4.17,17.5,-17.8
c1ccc(OC[C@H]2CCC[C@]23CN(Cc2nccs2)CCO3)nc1,1.87,0,-0.162,-19.9,5.02,-2.36,-15.2,3.08,34.4,-11.8,1.06,3.85,3.38
CCN1CCC2(CCC1=O)CN(c1ccnc(SC)n1)CCN2C (stereo unspecified),-7.58,5.33,-3.27,2.15,13,-0.682,6.25,11.2,7.14,–,3.83,8.64,-7.61
